Data: ChEMBL document CHEMBL4513216, “Probing the Open Global Health Chemical Diversity Library for Multistage-Active Starting Points for Next-Generation Antimalarials” (ACS Infect Dis, 2020)
Out of some 69,000 compounds screened, about 8,600 (12%) showed an effect of 50% or more. Only a selection was taken, and strong results are over-represented in it overall.

These compounds were tested on Plasmodium berghei (assay: Screen against P. berghei liver stage (PbLuc), transformed with Luciferase, at 10uM). Conditions: tested at 10 uM.
Type: functional, HepG2
`c1cnc(N2CCO[C@H]3CN(Cc4c[nH]cn4)C[C@H]32)cn1` gave an INHIBITION of 37.8%.
In the case of `CCC(Nc1nc(CCN)nc2ccccc12)c1cc(C)ccn1` (stereo unspecified), the INHIBITION is reported as -1.25%.
Compound `Cc1cc(C(=O)NCc2cccs2)nc(N2CCCC2)n1` has an INHIBITION of -2.28%.
For `CN(CCN1CCN(c2ccccc2)CC1)C(=O)Nc1ccncc1`, the INHIBITION was 73.2%.
`Cc1csc(C2CCCCN2C(=O)c2cc(C)n(C)n2)n1` (stereo unspecified) gave an INHIBITION of 17.5%.
`Cc1cnc(CN(C)Cc2cc3c(cc2OC(F)F)OCO3)o1` showed an INHIBITION of 60%.
For `O=C1COC2(CCN(Cc3cccs3)CC2)CN1c1ccsc1`, the INHIBITION was 21.1%.
Work on `CC(=O)N1CCC(c2nn(C)c3nccnc23)C1` (stereo unspecified) yielded an INHIBITION of -2.11%.
For `CC(C)n1cc(C(=O)NCCCn2ccnc2)c2n[nH]c(=O)c-2c1`, the INHIBITION was -7.57%.
For `CCc1nnc2n1CCN(C(=O)c1cc(Cl)c[nH]1)C2`, the INHIBITION was 24.39%.
In the case of `CCS(=O)(=O)N1C[C@@H]2CN(Cc3cnn(C)c3)CCO[C@@H]2C1`, the INHIBITION is reported as -13%.
`COCCCC1CCCCN1Cc1cn2cc(C)ccc2n1` (stereo unspecified) gave an INHIBITION of -17.2%.
`COc1ccccc1C1(CNCc2ccc(C#N)cc2)CCOCC1` showed an INHIBITION of 29.6%.
In the case of `CCOc1ccccc1N1CCN(c2nnc(C)o2)CC1`, the INHIBITION is reported as 7.4%.
With `OCCOc1ccc(NCc2cccc3cccnc23)cn1` the INHIBITION was -37.7%.
For `O=C(CC1CC1)N1CCc2ncc(CN3CCOCC3)n2CC1`, the INHIBITION was 42.7%.
`CCCc1nc2c(c(C)c(C)n2Cc2cccnc2)c(N)c1CC` gave an INHIBITION of 75.2%.
With `CC(C)C(=O)N1CCCc2c(cnn2-c2ccccc2)C1` the INHIBITION was 9.05%.
Work on `COCC(=O)N1CCC2(CC1)CNc1ccc(F)cc12` yielded an INHIBITION of 5.63%.
With `CC(Cn1ccnc1)NC(=O)NCc1cccnc1OC1CCCC1` (stereo unspecified) the INHIBITION was 17.4%.
For `Cc1nnc(NCc2cccnc2OCC(F)(F)F)c(C#N)c1C`, the INHIBITION was -0.18%.
`CCS(=O)(=O)c1ccc2c(c1)OCCCO2` gave an INHIBITION of 55.9%.
Work on `Cc1ccc(C(=O)N2C[C@H]3CCCC(OCc4cccnc4)[C@H]3C2)cn1` (stereo partly specified) yielded an INHIBITION of 27.6%.
In the case of `CN(C)C1COC2(CCN(Cc3nccs3)CC2)C1` (stereo unspecified), the INHIBITION is reported as 11.5%.
`CC(=O)Nc1c(C)noc1C=Cc1ccc(C)c(S(=O)(=O)NC2CC2)c1` showed an INHIBITION of 11.6%.
Compound `CCN1CCN(C(=O)c2cnc3c(cnn3C3CCCC3)c2)CC1` has an INHIBITION of 19.2%.
Compound `CO[C@@H]1CN(c2ccccc2)S(=O)(=O)[C@@]12CCN(C(=O)N(C)C)C2` has an INHIBITION of 51.7%.
For `Cc1cc(C2CCCN(CCc3ccccn3)C2)n[nH]1` (stereo unspecified), the INHIBITION was -0.0706%.
Compound `COCCC(C)NC(=O)N1CCC(n2ccc(C(F)(F)F)n2)CC1` (stereo unspecified) has an INHIBITION of 15.7%.
With `Cn1nccc1CNC(=O)Nc1cc(C(F)(F)F)c[nH]c1=O` the INHIBITION was 55.1%.
`CCC1C(=O)NCCN1c1cc(C)ncn1` (stereo unspecified) was tested, and the INHIBITION was 26.8%.
